What all share (assay): DAPPL (digital affinity profiling via proximity ligation, sequencing); 10 mM Tris-HCl pH 7.5, 50 mM NaCl, 1 mM DTT, 4% glycerol, room temperature, 30 min; GST-TFs on glutathione beads, 16-mer random dsDNA library, 0.1% formaldehyde crosslink after washing; high values mean tight binding
One test has as its target T1, FLI1 (Homo sapiens, UniProt Q01543 1-452).
T1 sequence: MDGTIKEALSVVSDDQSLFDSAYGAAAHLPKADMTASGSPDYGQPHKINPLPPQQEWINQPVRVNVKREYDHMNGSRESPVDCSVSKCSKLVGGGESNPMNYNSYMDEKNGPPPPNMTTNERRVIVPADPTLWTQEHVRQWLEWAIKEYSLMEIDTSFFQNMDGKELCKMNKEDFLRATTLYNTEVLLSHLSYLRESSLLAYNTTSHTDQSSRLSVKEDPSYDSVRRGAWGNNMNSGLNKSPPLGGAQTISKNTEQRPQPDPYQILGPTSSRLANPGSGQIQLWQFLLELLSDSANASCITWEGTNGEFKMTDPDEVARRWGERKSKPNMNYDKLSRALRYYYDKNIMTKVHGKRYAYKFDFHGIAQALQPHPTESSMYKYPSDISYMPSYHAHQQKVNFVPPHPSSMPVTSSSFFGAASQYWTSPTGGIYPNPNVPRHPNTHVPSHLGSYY
The following applies: protein: recombinant; tags: N-terminal GST; dsDNA, one strand shown. The procedure, abridged:
(§1)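 Sequencing on an Illumina NextSeq500 followed washing, crosslinking with 0.1% formaldehyde, proximity ligation (BsaI/T4 ligase, 1 h, 37 °C) and PCR amplification of pools that had been incubated for 30 min at room temperature with 200 nmole of a random double-stranded 16-mer DNA library in Tris/NaCl/DTT/glycerol buffer. Each pool held DNA-barcoded human transcription factors, expressed in yeast as GST fusions and captured on glutathione beads, plus a tag-only sample. Binding signal is a hexamer's read frequency for a factor divided by its frequency in the tag-only sample.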

In the next test the target is T2, ELK1 (Homo sapiens, UniProt P19419 1-428).
T2 sequence: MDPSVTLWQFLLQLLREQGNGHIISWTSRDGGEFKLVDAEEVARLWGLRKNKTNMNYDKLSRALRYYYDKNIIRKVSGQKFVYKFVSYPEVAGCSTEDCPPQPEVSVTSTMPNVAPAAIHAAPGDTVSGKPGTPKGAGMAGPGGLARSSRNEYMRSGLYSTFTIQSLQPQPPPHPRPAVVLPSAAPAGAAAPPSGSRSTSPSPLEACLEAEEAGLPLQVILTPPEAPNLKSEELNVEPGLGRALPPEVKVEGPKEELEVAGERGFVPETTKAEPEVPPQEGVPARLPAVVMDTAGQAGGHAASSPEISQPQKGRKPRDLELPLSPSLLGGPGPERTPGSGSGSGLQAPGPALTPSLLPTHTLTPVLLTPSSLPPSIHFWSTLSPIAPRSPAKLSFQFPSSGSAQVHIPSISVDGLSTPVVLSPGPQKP
The note with it: protein: recombinant; tags: N-terminal GST; dsDNA, one strand shown. The gist of the method: as §1

The next test deals with T3, GABPA (Homo sapiens, UniProt Q06546 1-454).
T3 sequence: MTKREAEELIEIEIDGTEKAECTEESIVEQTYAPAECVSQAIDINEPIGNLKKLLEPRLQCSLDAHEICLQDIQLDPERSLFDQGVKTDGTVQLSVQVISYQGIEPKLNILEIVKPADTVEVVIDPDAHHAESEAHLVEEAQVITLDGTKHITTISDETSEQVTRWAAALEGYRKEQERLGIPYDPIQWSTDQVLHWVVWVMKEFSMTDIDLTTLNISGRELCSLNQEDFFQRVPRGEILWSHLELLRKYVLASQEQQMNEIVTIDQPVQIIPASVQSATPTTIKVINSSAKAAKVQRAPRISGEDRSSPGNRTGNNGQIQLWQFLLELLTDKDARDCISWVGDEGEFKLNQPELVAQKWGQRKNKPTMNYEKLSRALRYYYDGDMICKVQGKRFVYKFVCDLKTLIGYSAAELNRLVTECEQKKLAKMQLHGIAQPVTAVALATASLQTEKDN
The note with it: protein: recombinant; tags: N-terminal GST; dsDNA, one strand shown. The procedure, abridged: as §1

Another test addresses T4, ERG (Homo sapiens, UniProt P11308 1-479).
T4 sequence: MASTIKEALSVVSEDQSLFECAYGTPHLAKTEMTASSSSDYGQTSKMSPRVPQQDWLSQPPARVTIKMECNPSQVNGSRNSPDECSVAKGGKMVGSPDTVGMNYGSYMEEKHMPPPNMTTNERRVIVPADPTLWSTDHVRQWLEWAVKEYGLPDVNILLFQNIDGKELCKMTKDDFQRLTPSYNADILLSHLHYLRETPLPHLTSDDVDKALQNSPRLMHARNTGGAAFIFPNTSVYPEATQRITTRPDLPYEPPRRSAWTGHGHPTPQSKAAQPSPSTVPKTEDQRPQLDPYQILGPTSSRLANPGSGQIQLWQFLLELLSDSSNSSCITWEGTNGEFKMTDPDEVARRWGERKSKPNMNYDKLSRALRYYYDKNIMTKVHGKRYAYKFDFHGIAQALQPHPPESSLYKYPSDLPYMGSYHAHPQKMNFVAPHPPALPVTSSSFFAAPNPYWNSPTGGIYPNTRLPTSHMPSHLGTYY
The following applies: protein: recombinant; tags: N-terminal GST; dsDNA, one strand shown. The gist of the method: as §1

The next test concerns the target ELF1 (Homo sapiens, UniProt P32519 1-619). The following applies: protein: recombinant; tags: N-terminal GST; dsDNA, one strand shown. The gist of the method: as §1
Another test concerns the target T5, EHF (Homo sapiens, UniProt Q9NZC4 1-300).
T5 sequence: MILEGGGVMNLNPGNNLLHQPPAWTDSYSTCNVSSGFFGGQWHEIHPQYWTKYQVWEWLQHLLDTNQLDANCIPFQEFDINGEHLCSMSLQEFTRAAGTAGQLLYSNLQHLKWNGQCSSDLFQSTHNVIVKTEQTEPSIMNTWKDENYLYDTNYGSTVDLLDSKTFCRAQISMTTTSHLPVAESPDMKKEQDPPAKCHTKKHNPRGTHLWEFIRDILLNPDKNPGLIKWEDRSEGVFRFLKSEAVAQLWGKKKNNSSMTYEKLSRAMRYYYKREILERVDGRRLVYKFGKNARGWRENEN
The following applies: protein: recombinant; tags: N-terminal GST; dsDNA, one strand shown. The procedure, abridged:
as §1

In the next test the target is SPI1 (Homo sapiens, UniProt P17947 1-270). The following applies: protein: recombinant; tags: N-terminal GST; dsDNA, one strand shown. The procedure, abridged: as §1
The next test has as its target SPIB (Homo sapiens, UniProt Q01892 1-262). The note with it: protein: recombinant; tags: N-terminal GST; dsDNA, one strand shown. The gist of the method:
as §1

A further test has as its target T6, ELK3 (Homo sapiens, UniProt P41970 1-407).
T6 sequence: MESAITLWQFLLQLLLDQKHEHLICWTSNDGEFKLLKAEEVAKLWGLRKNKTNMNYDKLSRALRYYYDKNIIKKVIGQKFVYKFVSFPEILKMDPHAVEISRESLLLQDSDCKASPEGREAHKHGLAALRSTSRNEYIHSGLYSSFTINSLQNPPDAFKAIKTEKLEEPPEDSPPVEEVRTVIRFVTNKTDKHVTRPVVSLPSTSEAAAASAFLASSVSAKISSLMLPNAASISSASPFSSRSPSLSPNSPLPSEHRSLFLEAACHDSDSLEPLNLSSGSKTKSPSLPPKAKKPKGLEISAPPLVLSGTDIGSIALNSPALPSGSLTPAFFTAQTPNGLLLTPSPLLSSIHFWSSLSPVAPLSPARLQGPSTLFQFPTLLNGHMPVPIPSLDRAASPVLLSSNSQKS
The following applies: protein: recombinant; tags: N-terminal GST; dsDNA, one strand shown. The gist of the method:
as §1

The next test has as its target T7, FEV (Homo sapiens, UniProt Q99581 1-238).
T7 sequence: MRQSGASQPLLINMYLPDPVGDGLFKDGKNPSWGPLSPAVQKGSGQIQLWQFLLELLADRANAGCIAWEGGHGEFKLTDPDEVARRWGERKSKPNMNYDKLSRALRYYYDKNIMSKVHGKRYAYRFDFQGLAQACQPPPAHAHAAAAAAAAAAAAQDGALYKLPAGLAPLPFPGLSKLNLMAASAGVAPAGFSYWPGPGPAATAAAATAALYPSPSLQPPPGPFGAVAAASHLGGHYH
The note with it: protein: recombinant; tags: N-terminal GST; dsDNA, one strand shown. The procedure, abridged:
as §1

Another test concerns the target ETV5 (Homo sapiens, UniProt P41161 1-510). The following applies: protein: recombinant; tags: N-terminal GST; dsDNA, one strand shown. The procedure, abridged:
as §1

In another test the target is HSF1 (Homo sapiens, UniProt Q00613 1-529). The note with it: protein: recombinant; tags: N-terminal GST; chain copies: 3; dsDNA, one strand shown. The procedure, abridged:
as §1

A further test concerns the target T8, SPIC (Homo sapiens, UniProt Q8N5J4 1-248).
T8 sequence: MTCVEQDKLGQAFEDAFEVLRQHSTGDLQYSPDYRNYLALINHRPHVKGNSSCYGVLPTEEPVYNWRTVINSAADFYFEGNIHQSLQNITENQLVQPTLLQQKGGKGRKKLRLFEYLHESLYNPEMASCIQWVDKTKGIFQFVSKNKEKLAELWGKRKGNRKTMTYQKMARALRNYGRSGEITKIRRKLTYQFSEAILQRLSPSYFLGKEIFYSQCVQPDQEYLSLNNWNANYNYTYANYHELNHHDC
The note with it: protein: recombinant; tags: N-terminal GST; dsDNA, one strand shown. The gist of the method: as §1

The target in the next test is ELF4 (Homo sapiens, UniProt Q99607 1-663). The note with it: protein: recombinant; tags: N-terminal GST; dsDNA, one strand shown. The procedure, abridged:
as §1

The next test addresses T9, ELK4 (Homo sapiens, UniProt P28324-2 1-405).
T9 sequence: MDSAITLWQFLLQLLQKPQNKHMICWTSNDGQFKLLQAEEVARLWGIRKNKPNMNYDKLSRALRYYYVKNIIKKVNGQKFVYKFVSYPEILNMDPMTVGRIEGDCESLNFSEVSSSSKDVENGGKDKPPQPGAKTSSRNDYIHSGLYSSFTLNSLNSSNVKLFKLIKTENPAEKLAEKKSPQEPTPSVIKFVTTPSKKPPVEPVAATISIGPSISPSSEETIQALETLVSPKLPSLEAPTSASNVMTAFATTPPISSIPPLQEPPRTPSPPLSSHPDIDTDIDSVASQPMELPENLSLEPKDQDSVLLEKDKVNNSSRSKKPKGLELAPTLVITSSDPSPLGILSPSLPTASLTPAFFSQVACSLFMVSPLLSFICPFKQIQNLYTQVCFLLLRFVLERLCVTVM
The note with it: protein: recombinant; tags: N-terminal GST; dsDNA, one strand shown. The gist of the method: as §1

A further test deals with T10, ETV2 (Homo sapiens, UniProt O00321 1-342).
T10 sequence: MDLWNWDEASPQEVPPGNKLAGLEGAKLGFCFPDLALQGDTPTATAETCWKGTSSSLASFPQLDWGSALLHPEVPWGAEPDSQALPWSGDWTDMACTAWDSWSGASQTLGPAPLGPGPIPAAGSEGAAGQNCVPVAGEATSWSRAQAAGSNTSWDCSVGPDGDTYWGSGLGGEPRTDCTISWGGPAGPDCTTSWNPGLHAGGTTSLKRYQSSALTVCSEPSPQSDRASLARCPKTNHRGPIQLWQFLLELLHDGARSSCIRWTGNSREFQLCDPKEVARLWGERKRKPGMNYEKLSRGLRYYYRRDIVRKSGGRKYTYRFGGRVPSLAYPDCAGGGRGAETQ
The following applies: protein: recombinant; tags: N-terminal GST; dsDNA, one strand shown. The procedure, abridged: as §1

For another test, the target named is T11, ELF3 (Homo sapiens, UniProt P78545 1-371).
T11 sequence: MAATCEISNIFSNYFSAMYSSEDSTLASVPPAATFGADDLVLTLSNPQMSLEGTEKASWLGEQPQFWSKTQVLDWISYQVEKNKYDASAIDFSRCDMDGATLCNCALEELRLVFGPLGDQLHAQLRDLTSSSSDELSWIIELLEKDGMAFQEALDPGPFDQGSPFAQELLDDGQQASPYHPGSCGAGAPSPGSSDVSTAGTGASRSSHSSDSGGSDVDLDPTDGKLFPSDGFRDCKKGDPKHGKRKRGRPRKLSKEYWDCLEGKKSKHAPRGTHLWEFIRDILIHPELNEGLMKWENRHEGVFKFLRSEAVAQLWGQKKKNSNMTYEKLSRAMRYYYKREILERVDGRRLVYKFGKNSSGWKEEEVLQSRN
The following applies: protein: recombinant; tags: N-terminal GST; dsDNA, one strand shown. The procedure, abridged:
as §1

The target in a further test is ETV1 (Homo sapiens, UniProt P50549 1-477). The note with it: protein: recombinant; tags: N-terminal GST; dsDNA, one strand shown. The gist of the method: as §1
Chain of ETV1 (P50549 whole entry): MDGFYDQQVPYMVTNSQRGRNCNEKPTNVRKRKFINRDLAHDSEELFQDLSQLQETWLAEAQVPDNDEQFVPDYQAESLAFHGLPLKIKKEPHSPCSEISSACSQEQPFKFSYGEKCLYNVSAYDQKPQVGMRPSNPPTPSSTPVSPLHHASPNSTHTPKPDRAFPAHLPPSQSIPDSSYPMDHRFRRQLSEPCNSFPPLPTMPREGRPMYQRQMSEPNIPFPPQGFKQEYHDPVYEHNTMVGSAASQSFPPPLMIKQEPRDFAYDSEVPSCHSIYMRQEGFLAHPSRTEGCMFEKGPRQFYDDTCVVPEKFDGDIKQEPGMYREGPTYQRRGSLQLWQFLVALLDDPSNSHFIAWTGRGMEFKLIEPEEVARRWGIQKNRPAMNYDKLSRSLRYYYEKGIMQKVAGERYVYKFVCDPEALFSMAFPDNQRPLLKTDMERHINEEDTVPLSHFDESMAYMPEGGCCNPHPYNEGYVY

Drawing on article PMC7862700, “An all-to-all approach to the identification of sequence-specific readers for epigenetic DNA modifications on cytosine”, this text covers binding signal for one sequence.

Chain of SPIB (Q01892 whole entry): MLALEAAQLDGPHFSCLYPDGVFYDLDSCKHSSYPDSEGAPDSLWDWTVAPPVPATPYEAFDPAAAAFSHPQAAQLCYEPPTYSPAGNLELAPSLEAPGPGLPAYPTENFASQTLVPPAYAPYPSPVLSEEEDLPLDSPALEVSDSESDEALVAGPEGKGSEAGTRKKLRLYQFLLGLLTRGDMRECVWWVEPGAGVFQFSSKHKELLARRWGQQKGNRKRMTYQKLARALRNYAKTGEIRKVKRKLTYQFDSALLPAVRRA
Chain of ETV5 (P41161 whole entry): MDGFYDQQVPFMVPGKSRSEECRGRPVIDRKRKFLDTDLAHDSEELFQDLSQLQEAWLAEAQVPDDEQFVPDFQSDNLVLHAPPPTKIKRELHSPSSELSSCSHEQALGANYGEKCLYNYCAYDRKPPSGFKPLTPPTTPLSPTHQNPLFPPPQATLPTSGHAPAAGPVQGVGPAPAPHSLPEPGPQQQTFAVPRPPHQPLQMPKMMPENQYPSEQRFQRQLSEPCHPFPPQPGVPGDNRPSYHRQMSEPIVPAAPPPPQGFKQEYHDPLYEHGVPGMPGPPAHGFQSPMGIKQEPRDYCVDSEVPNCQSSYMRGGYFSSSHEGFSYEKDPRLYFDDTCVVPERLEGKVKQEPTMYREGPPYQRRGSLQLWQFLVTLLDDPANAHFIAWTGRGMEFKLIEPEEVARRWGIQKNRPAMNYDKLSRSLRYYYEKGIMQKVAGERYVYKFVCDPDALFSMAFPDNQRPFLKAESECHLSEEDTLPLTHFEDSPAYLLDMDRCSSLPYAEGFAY
Chain of ELF1 (P32519 whole entry): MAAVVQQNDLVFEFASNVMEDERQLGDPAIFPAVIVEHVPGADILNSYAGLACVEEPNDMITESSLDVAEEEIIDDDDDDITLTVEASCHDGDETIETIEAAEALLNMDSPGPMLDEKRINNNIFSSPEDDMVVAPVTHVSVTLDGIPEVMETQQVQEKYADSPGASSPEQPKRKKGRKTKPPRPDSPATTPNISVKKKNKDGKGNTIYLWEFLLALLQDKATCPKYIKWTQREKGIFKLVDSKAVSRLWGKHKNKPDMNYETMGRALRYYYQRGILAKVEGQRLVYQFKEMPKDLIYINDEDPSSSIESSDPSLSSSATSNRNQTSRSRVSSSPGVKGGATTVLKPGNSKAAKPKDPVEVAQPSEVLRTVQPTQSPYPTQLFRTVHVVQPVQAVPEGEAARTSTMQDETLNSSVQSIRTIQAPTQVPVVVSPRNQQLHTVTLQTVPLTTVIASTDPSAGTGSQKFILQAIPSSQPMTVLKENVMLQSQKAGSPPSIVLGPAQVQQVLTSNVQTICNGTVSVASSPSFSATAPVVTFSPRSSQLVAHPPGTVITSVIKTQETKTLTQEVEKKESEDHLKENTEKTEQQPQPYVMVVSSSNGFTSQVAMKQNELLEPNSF
Chain of ELF4 (Q99607 whole entry): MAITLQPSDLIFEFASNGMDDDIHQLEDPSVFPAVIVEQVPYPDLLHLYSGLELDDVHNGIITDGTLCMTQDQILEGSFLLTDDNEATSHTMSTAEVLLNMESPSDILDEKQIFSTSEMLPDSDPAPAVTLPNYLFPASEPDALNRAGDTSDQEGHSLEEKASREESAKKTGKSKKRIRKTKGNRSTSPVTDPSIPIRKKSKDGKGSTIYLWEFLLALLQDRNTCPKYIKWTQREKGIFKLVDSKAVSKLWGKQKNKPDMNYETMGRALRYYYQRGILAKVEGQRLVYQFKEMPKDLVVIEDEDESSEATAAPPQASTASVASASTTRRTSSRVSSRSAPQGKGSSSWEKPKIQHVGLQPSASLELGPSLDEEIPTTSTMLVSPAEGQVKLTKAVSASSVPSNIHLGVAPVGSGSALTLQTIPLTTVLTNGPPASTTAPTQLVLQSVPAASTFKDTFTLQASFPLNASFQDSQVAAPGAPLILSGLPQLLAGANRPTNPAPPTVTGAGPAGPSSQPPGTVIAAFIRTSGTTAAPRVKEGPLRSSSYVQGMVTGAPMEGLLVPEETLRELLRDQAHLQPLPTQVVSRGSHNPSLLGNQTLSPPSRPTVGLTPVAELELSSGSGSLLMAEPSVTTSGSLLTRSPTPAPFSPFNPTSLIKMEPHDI
Chain of HSF1 (Q00613 whole entry): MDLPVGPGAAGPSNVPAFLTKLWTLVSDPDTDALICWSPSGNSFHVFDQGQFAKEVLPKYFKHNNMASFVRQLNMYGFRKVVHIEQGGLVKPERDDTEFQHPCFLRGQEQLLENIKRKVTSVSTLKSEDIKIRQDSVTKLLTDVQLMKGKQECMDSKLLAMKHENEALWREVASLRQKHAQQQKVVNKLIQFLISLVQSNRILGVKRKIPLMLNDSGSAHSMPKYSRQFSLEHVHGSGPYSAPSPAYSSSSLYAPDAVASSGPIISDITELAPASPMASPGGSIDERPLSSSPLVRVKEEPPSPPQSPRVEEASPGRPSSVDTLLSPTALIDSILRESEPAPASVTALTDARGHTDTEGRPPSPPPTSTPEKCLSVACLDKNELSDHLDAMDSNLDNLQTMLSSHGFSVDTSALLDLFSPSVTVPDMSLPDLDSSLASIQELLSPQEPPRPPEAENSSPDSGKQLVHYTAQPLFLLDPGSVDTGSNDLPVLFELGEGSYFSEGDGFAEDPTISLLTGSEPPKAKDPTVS

With GTTCAA, the binding signal with FLI1 was 1.07 fold enrichment (6-mer frequency, TF over GST control); in the test with ELK1 it was 1.18 fold enrichment (6-mer frequency, TF over GST control); in the test with GABPA, 1.17 fold enrichment (6-mer frequency, TF over GST control); with ERG, 1.14 fold enrichment (6-mer frequency, TF over GST control); in the test with ELF1 it was 1.16 fold enrichment (6-mer frequency, TF over GST control); with EHF it was 1.18 fold enrichment (6-mer frequency, TF over GST control). For the same sequence, the binding signal with SPI1 was 1.19 fold enrichment (6-mer frequency, TF over GST control); with SPIB it was 1.19 fold enrichment (6-mer frequency, TF over GST control); with ELK3, 1.13 fold enrichment (6-mer frequency, TF over GST control); with FEV it was 1.08 fold enrichment (6-mer frequency, TF over GST control); in the test with ETV5, 1.14 fold enrichment (6-mer frequency, TF over GST control); with HSF1 it was 1.03 fold enrichment (6-mer frequency, TF over GST control). Moreover, the binding signal was 1.15 fold enrichment (6-mer frequency, TF over GST control) in the test with SPIC; 1.15 fold enrichment (6-mer frequency, TF over GST control) with ELF4; 1.16 fold enrichment (6-mer frequency, TF over GST control) with ELK4; 1.05 fold enrichment (6-mer frequency, TF over GST control) with ETV2; 1.22 fold enrichment (6-mer frequency, TF over GST control) in the test with ELF3; 1.23 fold enrichment (6-mer frequency, TF over GST control) with ETV1.
